Screens (PubChem)
Pf growth 48h – Primary qHTS for delayed death inhibitors of the malarial parasite plastid, 48 hour incubation; P. falciparum luciferase growth in erythrocytes, 48 h; Potency, µM (top dose mostly 28.7 µM), actives largely listed as inhibitors; actives 5.9% (n = 310,000)
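Erythrocytes infected with P. falciparum carrying an integrated firefly luciferase reporter (2% hematocrit, 0.1% parasitemia final) were exposed to compounds in RPMI 1640 with 0.5% Albumax at 37 C, 5% CO2. Growth inhibition was scored as reduced luminescence.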
AMA1 RON2 block – qHTS for Inhibitors of AMA1-RON; Towards Development of Antimalarial Drug Lead: Primary Screen | Plasmodium falciparum AMA1 (3D7) - RON2 peptide interaction | AlphaScreen AMA1-biotinylated RON2 peptide binding | Potency, µM (doses to about 58.2 µM), usual class: inhibitors | actives 0.2% (n = 360,000); also: nearly all actives have a fitted effect of over 45% in size
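AMA1 (3D7) with his tag at 25 nM final met compounds first, then biotinylated RON2 peptide at 25 nM; detection used donor plus acceptor beads, 10 µg/mL apiece, read by AlphaScreen after 30 min at room temperature.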
SARS PLpro yeast – qHTS of Yeast-based Assay for SARS-CoV PLP; actives 0.19% (n = 330,000); S. cerevisiae expressing SARS-CoV PLpro, growth rescue; AID 485353, 2010; Potency, µM (doses to about 32.9 µM), usual class: activators; calls by dose curve; also: nearly all actives have a fitted effect of over 55% in size
NS1 function inh – qHTS Assay for Inhibitors of Influenza NS1 Protein Function; Potency, µM (titrated, usually from 46.1 µM); actives 0.4% (n = 270,000); AID 2326, 2010; calls by dose curve; also: actives are rising curves; nearly all actives have a fitted effect of over 50% in size
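Recovery from NS1-induced slow growth read by OD600 in budding yeast switched to galactose assay medium (pH 6.0, -URA) at 1:100 dilution. Compound 23 nl per well; the matching strain lacking NS1 serves as control.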
HCV inhibitor – qHTS Assay for Inhibitors of Hepatitis C Virus (HCV). Huh7.5.1 HCVcc-Cre infection, luciferase reporter, 44 h. Potency, µM (doses to about 41.8 µM), actives largely listed as inhibitors. actives 3.4% (n = 340,000)
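Compounds are dispensed onto cells plated 4 h earlier at 1,000 per well, with HCVcc-Cre virus (about 0.5 moi) added next. Following 44 h of culture, luminescent signal is measured for 15 sec after 15 min with substrate at room temperature.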
Pf growth 96h – Primary qHTS for delayed death inhibitors of the malarial parasite plastid, 96 hour incubation. P. falciparum luciferase reporter growth, 96 h. Potency, µM (series often up to 28.7 µM), usual class: inhibitors. actives 6.9% (n = 320,000)
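Cell-based qHTS: luciferase-tagged P. falciparum in erythrocytes (2% hematocrit, 0.05% parasitemia final) incubated with compounds for 96 hours, 37 C, 5% CO2; luciferase detection reagent then added and luminescence measured.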
Of the large screens only hits and unclear results are named; the others gave an inactive call. Compounds with a hit are over-represented: about 12% of the library has one in this group of screens. Unless noted, calls follow the shape of the dose curve; as a rule, active = well fitted curve in the direction sought with a large enough effect; inconclusive = small, poorly fitted or top-dose-only effect, or another doubt; inactive = no such curve, though single readings can be large; an effect the other way counts as inactive or inconclusive.

O=C(NCC(=O)N(c1cccnc1)C(C(=O)NC1CCCC1)c1cccs1)c1ccco1 (stereo unspecified)	Pf growth 48h inconclusive, Pf growth 96h inconclusive
Cc1ccc(-c2cc(C(=O)N/N=C/c3c(C)nn(-c4ccccc4)c3C)[nH]n2)cc1	Pf growth 48h 12µM, NS1 function inh inconclusive, HCV inhibitor inconclusive, Pf growth 96h 6.6µM (no result: AMA1 RON2 block)
CCc1ccc(/C=C/C(=O)c2cc(Br)ccc(=O)c2O)cc1	Pf growth 48h inconclusive, HCV inhibitor inconclusive (no result: Pf growth 96h)
Cc1noc(C)c1CSCC(=O)Nc1cc(S(=O)(=O)N2CCCCC2)ccc1OC(C)C	Pf growth 48h 13.1µM, HCV inhibitor inconclusive, Pf growth 96h inconclusive (no result: NS1 function inh)
CC(C)(C)OC(=O)N1CCC(CC2CC(c3ccncc3)=NO2)(C(=O)O)CC1 (stereo unspecified)	Pf growth 48h inconclusive, Pf growth 96h inconclusive (no result: NS1 function inh)
C=CCOc1ccc(/C=N/NC(=O)c2cc3c(OC)cc(OC)cc3[nH]2)cc1	Pf growth 48h 3.3µM, HCV inhibitor inconclusive, Pf growth 96h 2.3µM
COc1ccc(C2=NN(C(=O)CSc3nc4ccccc4s3)C(c3ccc(OC)cc3)C2)cc1 (stereo unspecified)	Pf growth 48h 12µM, Pf growth 96h inconclusive
N#Cc1cnn(-c2cccc(Cl)c2)c1-n1cccc1	none
Cc1ccc(NC(=S)N2CCCC(c3nc4ccc(C)cc4[nH]3)C2)c(C)c1 (stereo unspecified)	HCV inhibitor 10µM
COc1ccc(NC(=O)c2ccccc2NC(=O)C2CCCCC2C(=O)O)cc1 (stereo unspecified)	none (no result: Pf growth 48h, SARS PLpro yeast, NS1 function inh, Pf growth 96h)
Oc1ccccc1-c1cc(-c2cccc(F)c2)n[nH]1	HCV inhibitor inconclusive, Pf growth 96h inconclusive
CC1(C)CC(=O)C(CC(=O)Nc2cc(C(F)(F)F)ccc2Cl)C(=O)C1	none (no result: NS1 function inh)
Cc1ccc(S(=O)(=O)NC(=O)Nc2c(C)n(C)n(-c3ccccc3)c2=O)cc1	Pf growth 96h 12µM
Cc1coc2c(C)c3oc(=O)c(CCC(=O)N4CCC(C(=O)NCCCC(=O)O)(c5ccccc5)CC4)c(C)c3cc12	Pf growth 48h inconclusive, Pf growth 96h 9.28µM
Cc1cc(=O)[nH]c(-n2nc(C)c(Oc3ccccc3O)c2C)n1	Pf growth 48h inconclusive
COc1ccc(Nc2nc(-c3cccs3)nc3ccccc23)cc1S(=O)(=O)N1CCOCC1	HCV inhibitor 2.82µM (no result: Pf growth 48h, SARS PLpro yeast, NS1 function inh, Pf growth 96h)
COC(=O)C(c1ccccc1Cl)N1CCc2sccc2C1 (stereo unspecified)	Pf growth 48h inconclusive, Pf growth 96h 10.7µM (no result: AMA1 RON2 block, SARS PLpro yeast, NS1 function inh, HCV inhibitor)
O=C(Nc1cccc(S(=O)(=O)NC2=NCCCCC2)c1)c1cc(-c2ccccc2)nc2ccccc12	Pf growth 96h inconclusive
CCOC(=O)c1ccc(OC)c(OC)c1Cl	none
Cc1ccc(C)c(Nc2nc(-c3ccncc3)nc3ccccc23)c1	Pf growth 48h 10.4µM, HCV inhibitor 11.2µM
Oc1ccc(Cl)cc1-c1cc(-c2ccccc2Cl)[nH]n1	Pf growth 48h 9.3µM, HCV inhibitor 13µM
Cc1onc(-c2ccccc2)c1C(=O)Nc1ccccc1NC(=O)c1c(-c2ccccc2)noc1C	Pf growth 48h inconclusive, SARS PLpro yeast inconclusive, Pf growth 96h inconclusive
Cc1ccc(S(=O)(=O)Nc2cc(C(C(=O)OC(C)C)C(=O)C(F)(F)F)c(O)c3ccccc23)c(C)c1 (stereo unspecified)	Pf growth 48h 13.1µM, HCV inhibitor inconclusive, Pf growth 96h 5.22µM
COC(=O)C1=CN(c2cc(C)cc(C)c2)C=C(C(=O)OC)C1c1cccc(F)c1	Pf growth 48h 12µM, Pf growth 96h inconclusive
COc1cccc(CN(C)C(=O)c2csc3c2CCCC3)c1OC	Pf growth 96h inconclusive (no result: NS1 function inh)
CC1Cc2ccccc2N1C(=O)CNc1ccccc1N1CCCCC1 (stereo unspecified)	Pf growth 48h inconclusive, AMA1 RON2 block inconclusive, Pf growth 96h 13µM (no result: NS1 function inh)
Cc1cc(/C=C2/NC(=O)N(c3ccccc3)C2=O)c(C)n1-c1cccnc1	HCV inhibitor inconclusive, Pf growth 96h inconclusive
Cc1ccc(NC(=S)N(CCCN(C)C)Cc2cc3cc4c(cc3[nH]c2=O)OCO4)cc1	Pf growth 48h inconclusive, HCV inhibitor inconclusive
COc1ccc(C(CNC(=O)C(CC(C)C)NS(=O)(=O)c2ccc(C)cc2)N2CCOCC2)cc1 (stereo unspecified)	Pf growth 48h inconclusive, Pf growth 96h inconclusive (no result: NS1 function inh)
CSc1nc2ccccc2n1CC(=O)Nc1c(C)n(C)n(-c2ccccc2)c1=O	Pf growth 96h 10µM
COc1cc(C2C(C(=O)OC(C)C)=C(C)Nc3[nH]c(=O)[nH]c(=O)c32)ccc1O (stereo unspecified)	none
CC(C)c1ccc(NC2=CC(=O)CC(C)(C)C2)cc1	HCV inhibitor inconclusive, Pf growth 96h 4.65µM
S=c1[nH]c(-c2ccccc2)cn1/N=C/c1ccc(Br)cc1	Pf growth 48h inconclusive, Pf growth 96h inconclusive
O=[N+]([O-])c1ccc(SCc2ccncc2)nc1	none
Cc1ccc2sc(N3CCN(CCNC(=O)c4ccco4)CC3)nc2c1C	Pf growth 48h inconclusive, HCV inhibitor inconclusive, Pf growth 96h inconclusive (no result: NS1 function inh)
CCOc1ccc(S(=O)(=O)N(CC)CC)cc1NC(=O)c1ccc(N2CCCC2=O)cc1	Pf growth 48h 10.4µM, HCV inhibitor inconclusive, Pf growth 96h inconclusive
O=C(NCc1ccc2c(c1)OCO2)c1c(Cl)cccc1Cl	Pf growth 96h inconclusive
Nc1nc(SCc2ccc3c(c2)OCO3)n[nH]1	none (no result: SARS PLpro yeast)
CCN1/C(=C/c2ccc3cc(C)ccc3[n+]2CC)Sc2ccccc21	Pf growth 48h 0.586µM, HCV inhibitor 1.58µM
C[C@H](CO)N1C[C@H](C)[C@H](CN(C)S(=O)(=O)c2ccc3ccccc3c2)OCc2cnnn2CCCC1=O	none (no result: Pf growth 48h, SARS PLpro yeast, NS1 function inh, HCV inhibitor, Pf growth 96h)
N#CC(c1ccccc1)c1ccc2c(C(F)(F)F)cc(C(F)(F)F)nc2n1 (stereo unspecified)	AMA1 RON2 block inconclusive, Pf growth 96h 12µM (no result: Pf growth 48h)
CC(Sc1ncn[nH]1)C(=O)Nc1ccc(Cl)cn1 (stereo unspecified)	none (no result: NS1 function inh)
C#CCOCCOCCOCCNc1nc(N2CCN(C(=O)[C@H]([C@@H](C)CC)n3cc([C@@H](N)CC(C)C)nn3)CC2)nc(N2CCN(C(=O)[C@H](Cc3ccc(O)cc3)n3cc([C@@H](N)CC(C)C)nn3)CC2)n1	Pf growth 48h inconclusive, Pf growth 96h inconclusive
CCOC(=O)c1c(NC(=O)CCl)sc(CN(C)C)c1-c1ccccc1	Pf growth 48h 13.1µM, HCV inhibitor inconclusive, Pf growth 96h inconclusive (no result: NS1 function inh)
